Assay outcomes: PubChem, University of Kansas High Throughput Screening Laboratory
The entries come from a sample that favours hits as a whole.
mHTT CaM bind: inhibitors of human mutant huntingtin-calmodulin interaction; P42858; AlphaScreen His-mHTT/GST-CaM binding, luminescence; inhibition, % at 15 µM; 3.6% of 190,000 active;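 note: 0% = both proteins with DMSO and 100% = one protein alone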
Target sequence (P42858 whole entry, looked up, stated change not applied): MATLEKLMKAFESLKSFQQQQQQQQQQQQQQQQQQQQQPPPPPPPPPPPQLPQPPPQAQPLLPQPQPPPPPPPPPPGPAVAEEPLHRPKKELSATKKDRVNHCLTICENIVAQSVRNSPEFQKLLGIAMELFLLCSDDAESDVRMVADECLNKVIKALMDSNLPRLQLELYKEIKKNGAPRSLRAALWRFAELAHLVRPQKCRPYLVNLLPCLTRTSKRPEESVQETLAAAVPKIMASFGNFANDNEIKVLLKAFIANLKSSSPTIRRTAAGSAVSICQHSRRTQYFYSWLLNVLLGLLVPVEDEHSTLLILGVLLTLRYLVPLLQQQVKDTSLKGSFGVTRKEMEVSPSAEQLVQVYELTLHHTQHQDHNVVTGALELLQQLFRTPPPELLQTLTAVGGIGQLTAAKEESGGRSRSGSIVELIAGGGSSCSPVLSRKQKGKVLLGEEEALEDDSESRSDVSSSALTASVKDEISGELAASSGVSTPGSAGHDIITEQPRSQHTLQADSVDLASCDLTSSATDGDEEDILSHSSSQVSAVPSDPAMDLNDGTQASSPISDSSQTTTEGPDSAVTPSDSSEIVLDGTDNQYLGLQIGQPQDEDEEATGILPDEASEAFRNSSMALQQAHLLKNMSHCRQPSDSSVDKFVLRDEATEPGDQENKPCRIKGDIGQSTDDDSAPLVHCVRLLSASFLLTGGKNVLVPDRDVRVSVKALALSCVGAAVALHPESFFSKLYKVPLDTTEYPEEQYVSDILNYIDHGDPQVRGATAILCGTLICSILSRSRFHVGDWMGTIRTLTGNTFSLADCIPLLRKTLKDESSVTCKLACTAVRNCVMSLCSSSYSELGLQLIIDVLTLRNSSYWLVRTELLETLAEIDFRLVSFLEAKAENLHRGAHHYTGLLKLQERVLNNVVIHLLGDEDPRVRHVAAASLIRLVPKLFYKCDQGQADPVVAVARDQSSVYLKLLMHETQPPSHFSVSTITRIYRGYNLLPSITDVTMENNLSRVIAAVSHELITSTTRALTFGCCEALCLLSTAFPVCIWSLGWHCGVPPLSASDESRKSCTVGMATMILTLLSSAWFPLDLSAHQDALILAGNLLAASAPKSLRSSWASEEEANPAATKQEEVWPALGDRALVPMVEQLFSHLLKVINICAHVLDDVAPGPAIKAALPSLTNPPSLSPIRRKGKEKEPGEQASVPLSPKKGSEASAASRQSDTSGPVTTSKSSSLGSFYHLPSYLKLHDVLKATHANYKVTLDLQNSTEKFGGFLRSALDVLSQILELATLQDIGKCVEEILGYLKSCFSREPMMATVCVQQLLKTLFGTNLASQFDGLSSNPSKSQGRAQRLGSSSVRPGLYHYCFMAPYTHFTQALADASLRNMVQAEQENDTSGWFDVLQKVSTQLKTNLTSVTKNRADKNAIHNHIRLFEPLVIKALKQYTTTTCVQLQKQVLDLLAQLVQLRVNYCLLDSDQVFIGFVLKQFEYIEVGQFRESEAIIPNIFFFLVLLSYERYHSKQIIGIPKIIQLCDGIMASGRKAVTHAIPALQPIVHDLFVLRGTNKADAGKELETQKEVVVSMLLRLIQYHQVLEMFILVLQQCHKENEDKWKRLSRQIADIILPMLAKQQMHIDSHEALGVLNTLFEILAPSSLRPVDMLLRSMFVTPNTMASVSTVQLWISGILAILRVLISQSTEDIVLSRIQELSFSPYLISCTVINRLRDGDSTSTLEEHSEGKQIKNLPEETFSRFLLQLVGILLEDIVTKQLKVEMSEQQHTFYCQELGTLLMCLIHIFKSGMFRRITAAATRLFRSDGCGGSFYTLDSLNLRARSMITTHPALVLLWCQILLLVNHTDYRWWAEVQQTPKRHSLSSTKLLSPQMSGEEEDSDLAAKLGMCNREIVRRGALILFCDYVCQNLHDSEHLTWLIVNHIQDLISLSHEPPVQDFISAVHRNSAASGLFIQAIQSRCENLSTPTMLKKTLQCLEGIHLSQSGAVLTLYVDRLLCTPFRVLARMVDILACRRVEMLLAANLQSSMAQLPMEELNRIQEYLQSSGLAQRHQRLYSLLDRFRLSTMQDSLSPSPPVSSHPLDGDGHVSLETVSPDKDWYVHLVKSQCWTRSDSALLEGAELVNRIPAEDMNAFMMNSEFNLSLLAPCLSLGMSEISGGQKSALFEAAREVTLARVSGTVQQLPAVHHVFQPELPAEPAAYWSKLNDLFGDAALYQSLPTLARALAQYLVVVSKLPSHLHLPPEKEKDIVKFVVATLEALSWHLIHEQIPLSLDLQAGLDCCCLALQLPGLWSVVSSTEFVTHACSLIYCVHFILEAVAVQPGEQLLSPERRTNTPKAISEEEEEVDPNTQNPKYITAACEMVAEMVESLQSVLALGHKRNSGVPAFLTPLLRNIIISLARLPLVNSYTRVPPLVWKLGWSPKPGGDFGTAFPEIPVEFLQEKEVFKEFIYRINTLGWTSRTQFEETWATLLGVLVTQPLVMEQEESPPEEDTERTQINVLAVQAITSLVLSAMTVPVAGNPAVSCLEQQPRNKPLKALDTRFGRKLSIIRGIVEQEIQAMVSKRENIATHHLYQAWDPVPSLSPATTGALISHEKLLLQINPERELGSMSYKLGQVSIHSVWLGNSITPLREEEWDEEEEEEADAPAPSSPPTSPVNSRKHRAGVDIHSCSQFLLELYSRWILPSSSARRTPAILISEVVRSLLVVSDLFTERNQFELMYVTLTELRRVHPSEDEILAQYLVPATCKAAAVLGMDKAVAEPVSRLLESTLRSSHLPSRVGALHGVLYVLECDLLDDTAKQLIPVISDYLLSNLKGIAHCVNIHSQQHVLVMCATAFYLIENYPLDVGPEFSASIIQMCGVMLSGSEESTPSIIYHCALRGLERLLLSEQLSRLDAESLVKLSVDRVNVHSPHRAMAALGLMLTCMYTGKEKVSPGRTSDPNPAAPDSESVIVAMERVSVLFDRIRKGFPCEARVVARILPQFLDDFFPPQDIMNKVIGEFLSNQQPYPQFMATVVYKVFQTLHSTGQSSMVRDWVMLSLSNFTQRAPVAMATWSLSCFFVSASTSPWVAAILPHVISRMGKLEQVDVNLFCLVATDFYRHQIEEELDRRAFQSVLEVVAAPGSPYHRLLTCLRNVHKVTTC
Pf apPOL block: Pf-apPOL DNA polymerase inhibition; Recombinant Pf-apPOL, molecular beacon fluorescence, 1.5 h; inhibition, % at 10 µM; 0.25% of 210,000 active; AID 1794808
Active calls of the source: *; ! = not active in a repeat. Cut-off read from the data, not from the text of the source: active = inhibition above about 50%; inactive = the rest.

For CCOc1cc2c(c([N+](=O)[O-])c1)NC(c1ccc(Cl)cc1)C1CC=CC21 (centres undefined) the results were mHTT CaM bind 41.0 and Pf apPOL block -1.1.
For COc1ccc(C2Oc3ccccc3C3CC(c4ccc(C)o4)=NN32)cc1 (centres undefined) the results were mHTT CaM bind 60.0* and Pf apPOL block -7.4.
`O=C(C1CCCC1)N1CCCC(c2ccnc(Nc3cccc(F)c3)n2)C1` (centres undefined) gave mHTT CaM bind 13.1 and Pf apPOL block -7.2.
NC(=O)c1ccc(NS(=O)(=O)c2ccccc2[N+](=O)[O-])cc1 was read as mHTT CaM bind 3.3 and Pf apPOL block -2.4.
CC/C(C)=C1\C(=O)NN(c2ccc(Br)cc2)C1=O was read as mHTT CaM bind 74.0* and Pf apPOL block -1.2.
`Clc1ccc2c(c1)C1C=CCC1C(c1cccc3ccccc13)N2` (centres undefined) gave mHTT CaM bind 64.9*.
COc1ccc(S(=O)(=O)Oc2ccc3c(c2)OC(=Cc2cccc(OC)c2OC)C3=O)cc1 was read as mHTT CaM bind -1.9 and Pf apPOL block 6.9.
Cc1cccnc1N(C(=O)c1ccccc1F)C(=O)c1ccccc1F was read as mHTT CaM bind 4.8 and Pf apPOL block 0.4.
`Cc1ccc2c(c1)N(C(=O)Nc1ccc(F)c(Cl)c1)CC(C)O2` (centres undefined) gave mHTT CaM bind 2.6 and Pf apPOL block -12.2.
Screening CC1(C)CCC(C)(C)c2cc3c(cc21)C(C)(C)CCC3(C)C returned Pf apPOL block -7.9.
`Cc1nn(-c2ccccc2)c(N2CCOCC2)c1[N+](=O)[O-]` gave Pf apPOL block -3.8.
`CC1CC(=O)Nc2c1c(NC(=O)c1cc(-c3ccc(F)cc3)n[nH]1)nn2C` (centres undefined) gave mHTT CaM bind 0.6 and Pf apPOL block -7.2.
`CCOc1ncccc1C(=O)Nc1ccc(Nc2ccccc2)cc1` gave mHTT CaM bind 85.0* and Pf apPOL block -2.5.
Screening CC1(C)Cc2c(sc3nc(Nc4ccccc4)n(N)c(=O)c23)CO1 returned mHTT CaM bind 53.4* and Pf apPOL block -6.0.
`N#CC1=C(N)SC(N)=C(C#N)C1c1ccc([N+](=O)[O-])s1` gave mHTT CaM bind 67.0*.
Screening Cc1ccc2c(c1)C(=O)NC1(CCN(C(=O)NC3CCCCC3)CC1)N2C returned mHTT CaM bind -0.2 and Pf apPOL block 0.3.
Screening COc1ccc(C2CC(=O)C3=C(C2)Nc2ccccc2NC3c2cccc(C(F)(F)F)c2)cc1 (centres undefined) returned mHTT CaM bind 17.0 and Pf apPOL block 8.2.
Cc1ccc(N2NC(=O)/C(=C\c3ccc(Cl)c([N+](=O)[O-])c3)C2=O)cc1C was read as mHTT CaM bind 96.0* and Pf apPOL block -3.2.
For Oc1c(C=Nc2ccc(F)cc2)[nH]c2ccc(Br)c(Cl)c12 the results were mHTT CaM bind 5.0 and Pf apPOL block 9.9.
CCN1C(=O)Cc2ccccc2C1C(=O)N1CCN(c2ccccc2F)CC1 (centres undefined) was read as mHTT CaM bind 5.9 and Pf apPOL block 1.6.
Screening CC(C)CCn1c(N2CCCC(C(=O)N3CCCC3)C2)nc2ccccc21 (centres undefined) returned mHTT CaM bind 54.7* and Pf apPOL block -5.8.
Screening COc1ccc(NC(=O)C2C3C=CC(C3)C2C(=O)O)c(OC)c1 (centres undefined) returned mHTT CaM bind -2.0 and Pf apPOL block 0.1.
Cc1nnc(N2C(=O)C(O)=C(C(=O)c3ccco3)C2c2ccc(Br)cc2)s1 (centres undefined) was read as mHTT CaM bind 21.7 and Pf apPOL block -7.2.
For COc1ccc2oc(=O)c(-c3nnc(Nc4cc([N+](=O)[O-])ccc4F)s3)cc2c1 the results were mHTT CaM bind 3.0 and Pf apPOL block -4.7.
O=[N+]([O-])c1ccc(NCCNS(=O)(=O)Cc2ccccc2)cc1 was read as mHTT CaM bind 5.7 and Pf apPOL block -3.6.
Screening O=C(Nc1ccc(F)cc1F)N1CCC2(CC1)Nc1ccccc1-n1cccc12 returned mHTT CaM bind 53.9* and Pf apPOL block 6.9.
CC(C)(C)N1COc2ccc3c4c(oc3c2C1)C(=O)c1ccccc1C4=O was read as mHTT CaM bind 33.4 and Pf apPOL block 30.6.
Screening O=C1C2C(c3ccccc3)CC=CC2[C@H](c2ccc(C(F)(F)F)cc2)N1Cc1ccccc1 (some centres undefined) returned mHTT CaM bind 20.1 and Pf apPOL block -3.0.
Screening O=[N+]([O-])c1ccccc1CNc1ccc(F)c(Cl)c1 returned mHTT CaM bind 46.8 and Pf apPOL block 11.3.
C#CCCNC(=O)CC(C)(C)C was read as mHTT CaM bind -4.8 and Pf apPOL block -2.7.
Screening Oc1ccc(/C=N/Nc2nccnc2Cl)c(O)c1 returned mHTT CaM bind active.
O=C(Nc1ccc(F)c(Cl)c1)c1cc(S(=O)(=O)NCCc2ccccc2)ccc1F was read as mHTT CaM bind 76.0* and Pf apPOL block -6.2.
Screening CCSc1nnc(-c2nn(C)c3c2CN(C(=O)Cc2ccccc2C)CC3)n1C returned mHTT CaM bind 2.6 and Pf apPOL block -1.0.
Cc1cc(Cl)ccc1NC(=O)C12CCC(C)(C(=O)C1=O)C2(C)C (centres undefined) was read as mHTT CaM bind -4.3 and Pf apPOL block -4.5.
`CC(C)C1C(=O)N(Cc2cn(Cc3ccco3)nn2)CCS(=O)(=O)N1Cc1ccc(-c2ccc(F)cc2)cc1` (centres undefined) gave mHTT CaM bind 69.4* and Pf apPOL block -4.7.
For O=C(c1ccoc1)N1CCCC2(C1)Nc1ccccc1NC2=NCc1ccccc1 (centres undefined) the results were mHTT CaM bind 99.7* and Pf apPOL block 4.3.
For Cn1nc(C(=O)NCc2ccc3c(c2)OCO3)c2c1CCN(C(=O)C1CCCCC1)C2 the results were mHTT CaM bind 72.0* and Pf apPOL block -11.8.
Screening Fc1ccc(C2Nc3c(Cl)cccc3C3C=CCC32)cc1 (centres undefined) returned mHTT CaM bind 37.0 and Pf apPOL block -0.5.
`COc1ccc(-c2nn(-c3ccccc3)cc2C=NC2CCS(=O)(=O)C2)cc1Br` (centres undefined) gave mHTT CaM bind 15.0 and Pf apPOL block -2.0.
Screening O=C1NN(c2ccccc2)C(=O)/C1=C/c1cccc(Br)c1 returned mHTT CaM bind 54.0* and Pf apPOL block -3.3.
COC(=O)c1ccc(NC(=O)Cc2csc(NC(=O)Nc3ccccc3OC)n2)cc1 was read as mHTT CaM bind 24.7 and Pf apPOL block 4.9.
For O=C(Cc1nc(-c2ccccn2)n[nH]1)Nc1ccc(Cl)cc1 the results were mHTT CaM bind 67.5* and Pf apPOL block -9.5.
`Nc1ccc(Nc2nc(-c3ccccc3)cs2)cc1` gave mHTT CaM bind 96.9* and Pf apPOL block 5.7.
Screening COc1cccc2c1OC(C)(C)N1N=C(c3ccco3)CC21 (centres undefined) returned mHTT CaM bind 55.0* and Pf apPOL block -23.4.
For CCOC(=O)NC(=S)c1ccc(OC)cc1 the results were Pf apPOL block 3.0.
For Cc1ccc(C(=O)O)cc1-c1ccc(/C=C/[N+](=O)[O-])o1 the results were mHTT CaM bind 30.0 and Pf apPOL block 7.6.
Screening Cn1nc(C(=O)NCc2ccc(F)cc2)c2c1CCN(C(=O)C1CCCC1)C2 returned mHTT CaM bind 77.2* and Pf apPOL block -2.5.
